# Assay outcomes from PubChem.
# The entries come from a sample that favours hits as a whole.
# HT1080 IDH1KD tx: qHTS for induction of synthetic lethality in tumor cells producing 2HG: qHTS for the HT-1080-IDH1KD cell line. 360,000 tested, 2% active. Potency, µM (series often up to 46.1 µM), actives largely listed as cytotoxic. HT-1080 IDH1 knockdown viability, ATP luminescence, 48 h. AID 686971, 2013
#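 Viability of IDH1-knockdown HT-1080 fibrosarcoma cells was assessed by CellTiter-Glo after 48 h at 37 °C with titrated compound; concentration-effect curves were classified by fit quality and response size.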
# ALOX12 inh: Primary qHTS assay for inhibitors of human arachidonate 12S-lipoxygenase (ALOX12): Round 2. Polyunsaturated fatty acid lipoxygenase ALOX12 (Homo sapiens), P18054. purified 12hLO, xylenol orange hydroperoxide absorbance. Potency, µM (series often up to 108 µM), most hits filed as inhibitors. 580,000 tested, 1.1% active. AID 1671190, 2021
# Target sequence (P18054 whole entry, looked up): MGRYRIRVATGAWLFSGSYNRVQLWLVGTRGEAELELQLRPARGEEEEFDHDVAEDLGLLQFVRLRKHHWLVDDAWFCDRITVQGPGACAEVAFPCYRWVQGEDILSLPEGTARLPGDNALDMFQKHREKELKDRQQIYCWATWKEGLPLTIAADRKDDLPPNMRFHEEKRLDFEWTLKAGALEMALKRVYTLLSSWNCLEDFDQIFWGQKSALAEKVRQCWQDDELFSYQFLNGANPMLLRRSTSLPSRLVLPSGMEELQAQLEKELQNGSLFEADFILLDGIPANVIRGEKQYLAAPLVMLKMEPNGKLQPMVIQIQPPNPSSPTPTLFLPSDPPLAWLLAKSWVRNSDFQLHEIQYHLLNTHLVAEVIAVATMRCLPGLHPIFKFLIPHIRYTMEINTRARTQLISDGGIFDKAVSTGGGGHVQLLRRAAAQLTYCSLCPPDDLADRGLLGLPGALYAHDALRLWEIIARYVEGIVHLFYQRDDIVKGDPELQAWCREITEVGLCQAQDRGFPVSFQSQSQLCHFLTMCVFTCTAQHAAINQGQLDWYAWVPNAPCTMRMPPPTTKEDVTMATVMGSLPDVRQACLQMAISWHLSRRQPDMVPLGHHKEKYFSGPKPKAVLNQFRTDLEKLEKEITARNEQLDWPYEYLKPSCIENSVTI
#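 Purified human 12hLO (150 nM final) in 25 mM Hepes, 0.01% Triton X-100, pH 7.0 was preincubated 15 min at room temperature with compound. Then 40 uM arachidonic acid was added, 30 min. Hydroperoxide was read by Fe-XO absorbance ratio 573/405 nm.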
# IL-1B inflam inh: qHTS for Inhibitors of Inflammasome Signaling: IL-1-beta AlphaLISA Primary Screen; THP-1 LPS/ATP IL-1B secretion, AlphaLISA, 16 h; active compounds read low; activity change, % at 57.5 µM; 360,000 tested, 4.7% active; in the data active means activity change below about -50%; inconclusive means mostly about -30% to -49%
#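 Secreted IL-1B measured by AlphaLISA bead assay after 16 h compound exposure of THP-1 cells; compounds (final up to 57.5 uM) added 1 h before LPS (250 ng/mL) and ATP (1.25 mM) stimulation; lower signal means less secretion.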
# HT1080NT lethal: qHTS for induction of synthetic lethality in tumor cells producing 2HG: qHTS for the HT-1080-NT fibrosarcoma cell line. HT-1080-NT fibrosarcoma viability, CellTiter-Glo ATP luminescence, 48 h. Potency, µM (titrated, usually from 46.1 µM), usual class: cytotoxic. 360,000 tested, 1.6% active. AID 686970, 2013;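 further: NT is the 2HG producing partner of a matched IDH1 knockdown line; nearly all actives have a fitted effect of over 55% in size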
#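 750 cells/well, RPMI + 5% FBS; 2 h settle, compound pin-transfer, 48 h at 37 degrees C. CellTiter-Glo 10 min RT, luminescence. Normalized to DMSO and media-only wells.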
# DT40 TDP1 CPT: qHTS for Inhibitors of human tyrosyl-DNA phosphodiesterase 1 (TDP1): qHTS in cells in presence of CPT. 420,000 tested, 12% active. Potency, µM (top dose mostly 46.2 µM), hits mostly inhibitors. chicken DT40 Tdp1-/-;hTDP1 cells + 20 nM CPT, ATP luminescence, 48 h; further: nearly all actives have a fitted effect of over 55% in size
#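 Chicken DT40 Tdp1-/- cells complemented with human TDP1, 400 cells/well, exposed to compounds plus 20 nM camptothecin for at least 48 h at 37 C; viability read as ATP content by CellTiter-Glo luminescence.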
# TDP1 cell noCPT: qHTS for Inhibitors of human tyrosyl-DNA phosphodiesterase 1 (TDP1): qHTS in cells in absence of CPT; DT40 Tdp1-/- hTDP1 cells, no CPT, ATP luminescence, 48 h; Potency, µM (top dose mostly 46.2 µM), hits mostly inhibitors; 420,000 tested, 15% active; further: nearly all actives have a fitted effect of over 55% in size
#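 Growth kinetics read by CellTiter-Glo luminescence after ≥48 hr at 37 °C. Cells: DT40 Tdp1-/- stably carrying human TDP1, 400 per well, compound exposure in the absence of CPT (DMSO vehicle).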
# Hits are given with their value; - = inactive; ? = inconclusive; . = not tested or not shown; [ ] = another dose, or the depositor's remark. Unless noted, the call rests on the fitted dose curve; in most records, active means well fitted curve in the direction sought with a large enough effect; inconclusive means small, poorly fitted or top-dose-only effect, or another doubt; inactive means no such curve, though single readings can be large; an effect the other way counts as inactive or inconclusive.
SMILES,HT1080 IDH1KD tx,ALOX12 inh,IL-1B inflam inh,HT1080NT lethal,DT40 TDP1 CPT,TDP1 cell noCPT
CCOc1ccccc1C1CC(=O)NC2=C1C(=O)CCC2 (centres undefined),23.1µM,-,-,?,?,16.4µM
COc1cc(OC)cc(C(=O)NCC(=O)Nc2ccc(C)c(Cl)c2)c1,-,-,-,-,-,-
O=C(Nc1nc(-c2ccc(F)c(F)c2)cs1)Nc1ccc(F)cc1F,-,-,-,-,1.64µM,0.651µM
COc1ccc(-c2cn3nc(N4CCCC(C(=O)Nc5ccc(Cl)cc5C)C4)sc3n2)cc1 (centres undefined),.,-,.,.,?,-
O=C(c1ccc(F)cc1)N1CCN(c2cc(N3CCCCC3)c(F)cc2[N+](=O)[O-])CC1,?,-,-82.8,-[9.24 µM],?,?
O=c1[nH]c(/C=C\c2cccs2)nc(O)c1[N+](=O)[O-],-,22.4µM,-,-,-,-
O=C(c1ccco1)N1CCN(c2nc3ccsc3c(=O)s2)CC1,-,-,-,-,?,?
CCN(CC(=O)NC(C)(C)C)Cc1cccc2cccnc12,.,-,.,.,.,.
CCCC(OC(=O)c1cc(C)nc2ccccc12)C(=O)Nc1cc(C)on1 (centres undefined),.,-,.,.,.,.
CCOc1ccc(C(=O)COC(=O)Cn2cnc3ccccc3c2=O)cc1,.,-,.,.,.,.
Cc1ccc(C)c(NS(=O)(=O)c2ccc(OCC(=O)NCc3ccco3)cc2)c1,-,-,-,-,?,23µM
Cn1c(COc2cc(Cl)ccc2Cl)n[nH]c1=S,.,50µM,.,.,.,.
Cn1c(SCc2ccc(F)cc2)nc2c([nH]c3ccccc32)c1=O,.,-,.,.,?,?
Clc1ccc(N2CCN(c3cnc4ccccc4n3)CC2)cc1,-,-,-,-,23µM,?
C#CCn1c(C2CC(=O)N(c3ccc(OCC)cc3)C2)nc2ccccc21 (centres undefined),.,-,.,.,?,?
CNC(=O)[C@@H]1CN(C(=O)c2nn(C)c3ccccc23)C[C@H]1COC,.,-,.,.,.,.
CCOC(=O)c1cc(-c2ccc(F)cc2)n(CC(=O)NC2CCCCC2)c1C,.,-,.,.,-,?
O=C(CSc1ccccc1)NCc1ccc2c(c1)CCN2C(=O)c1ccc(F)cc1,.,-,.,.,-,-
COC(=O)[C@]1(C)N[C@H](c2ccc(SC3CCCCC3)cc2)[C@@H]2C(=O)N(C)C(=O)[C@@H]21,-,-,-,-,?,16µM
Cc1ccc(C(=O)N2CCN(c3ccc(NC(=O)c4ccc5c(c4)OCCO5)cc3)CC2)cc1,-,-,.,-,16µM,?
Cc1c(NC(=O)/C(C#N)=C/c2ccc(-c3ccccc3Cl)o2)c(=O)n(-c2ccccc2)n1C,-,-,-73.0,-,?,29.1µM
Cc1ccc2nc3c(cc(C(=O)NC4CCCC4)c(=N)n3C3CCCCC3)c(=O)n2c1,-,-,-,-,?,?
CCCCOc1ccc(/C=N/Nc2cc(N3CCOCC3)nc(C)n2)cc1,-,-,-,-,18µM,21µM
COc1ccc2ccccc2c1CN(C)Cc1ccccc1,-,-,-,-,-,?
O=C(CCCN1C(=O)C(c2ccccc2)Oc2cccnc21)Nc1ccccc1C(F)(F)F (centres undefined),.,-,.,.,-,-
SMILES,HT1080 IDH1KD tx,ALOX12 inh,IL-1B inflam inh,HT1080NT lethal,DT40 TDP1 CPT,TDP1 cell noCPT
COc1ccc(C(C(=O)Nc2ccc3c(c2)OCCO3)n2c(=O)c(-c3cc4ccccc4[nH]3)nc3ccccc32)cc1 (centres undefined),-,-,-,-,?,?
CCn1c2ccccc2c2cc(CNCc3ccc(OC)cc3OC)ccc21,?,?,-88.3,-,?,10.3µM
Cn1c(NCc2ccccc2F)nc2cc(-c3ccsc3)sc2c1=O,-,-,-,?,?,23µM
CCCCNc1c(-c2ccc(OC)c(SC3CCCCC3)c2)nc2cc(C)ccn12,?,?,-86,18µM,21µM,15µM
CC(C)c1ccc(NC(=O)C2CCCN(S(=O)(=O)c3cccc4cccnc34)C2)cc1 (centres undefined),.,?,.,.,16.4µM,16.4µM
CN1CCN(c2cc3c(c4c2[nH]c2ccccc24)C(=O)CC(C)(C)C3)CC1,-,39.8µM,-64.7,-,?,16.4µM
CCOc1ccccc1NC(=O)CSc1nc2cc(OC)c(OC)cc2c2nc(-c3ccccc3)nn12,.,-,.,.,-,-
O=C(O)c1ccccc1Nc1ccccc1C(=O)O,-,-,-,-[9.24 µM],-,-
COc1ccc(-c2ccc3nc(-c4ccccc4Br)oc3c2)c(OC)c1OC,.,-,.,.,.,.
O=C(NNC(=O)c1ccccc1F)c1cccc(S(=O)(=O)N2CCc3ccccc32)c1,-,-,-,-,18µM,10µM
Cc1ccccc1-n1ncc2c1CC(C)(C)CC2NC(=O)CCC(F)(F)F (centres undefined),-,-,-,-,-,?
CN1C[C@H](O)C[C@H]1c1nnc2n1CCN(C(=O)c1ccsc1)CC2,.,-,.,.,.,.
CC1=C(C(=O)N2CCCCCC2)CC(CC(=O)NCCc2ccccn2)C(=O)N1Cc1ccc(C(C)(C)C)cc1 (centres undefined),?,-,?,-,18µM,16µM
Cc1ccsc1C(=O)N1CCC(N2C[C@H](O)C[C@H]2C(=O)NC2CCCCC2)CC1,.,-,.,.,.,.
CCc1nc2c(OCc3ccccc3)cccn2c1N(C)C(=O)c1ccc(OC)cc1,-,?,-,?,-,?
Oc1c(CNc2ccccc2)cc(COCc2ccccc2)c2cccnc12,.,-,.,.,.,.
COc1ccc(C(=O)Nc2ccc3nc(SCc4ccc(C)cc4)sc3c2)cc1,.,-,.,.,-,?
O=C(Cc1cccs1)Nc1nc(-c2ccc(F)cc2F)cs1,?,-,-69.5,-,10.3µM,?
COc1ccc(/C=N/Nc2nc3ccccc3[nH]2)c(OC)c1OC,?,-,-,-,?,?
C=CCn1c2ccccc2c(=O)c2cc(C#CC[C@@H](C)O)ccc21,-,-,-67,-,8.2µM,10µM
CC(O)(CS(=O)(=O)Cc1ccc(Cl)cc1)C(=O)Nc1cccc(C(F)(F)F)c1 (centres undefined),12.6µM,3.16µM,-,?,-,?
C=C1CC/C=C(\C)CC[C@@H]2[C@@H]1CC2(C)C,.,-,.,.,-,-
Cn1cnc(S(=O)(=O)N2CCc3ccccc32)c1,-,-,-,-,-,-
NC(=O)c1ccc(NC(=O)c2ccccc2CSc2nc3ccccc3o2)cc1,.,-,.,.,.,.
Clc1ccc(OCCOCCN2CCCCC2)c(Br)c1,-,?,-,-,-,-
